From PubChem
A selection: hits, their analogues and other compounds. The true share with any hit is near 3.4%.
SIRT5 block: inhibitors of human sirtuin-5 desuccinylase | Q9NXA8 | Purified SirT5, succinyl-peptide AMC, trypsin-coupled fluorescence | inhibition, % at 15 µM | 1.1% of 330,000 active | AID 652115; in the data active = inhibition above about 15%; inconclusive = no clear call, values can overlap the other calls
Target sequence (Q9NXA8 whole entry, looked up): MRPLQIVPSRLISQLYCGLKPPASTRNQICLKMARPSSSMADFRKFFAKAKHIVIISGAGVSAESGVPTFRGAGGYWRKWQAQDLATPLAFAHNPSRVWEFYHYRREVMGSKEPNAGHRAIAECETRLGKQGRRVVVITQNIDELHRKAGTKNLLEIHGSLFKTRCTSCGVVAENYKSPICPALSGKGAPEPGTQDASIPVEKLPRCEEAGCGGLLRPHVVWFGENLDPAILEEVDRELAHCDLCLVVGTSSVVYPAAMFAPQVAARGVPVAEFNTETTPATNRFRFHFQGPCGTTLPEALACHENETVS
EWS-Fli block: blocks EWS/Fli oncoprotein-driven transcription | A673 NR0B1-luciferase reporter, viability-normalised | inhibition, % at 12.6 µM | 0.67% of 350,000 active | AID 651661;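 active = mean inhibition of at least 50% after viability correction, with every replicate also passing that limit; inconclusive = mean reaches 50% but only one of two replicates passes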;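 also: firefly luciferase signal divided by Alamar Blue viability fluorescence both relative to DMSO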
LGR2 antag: Drosophila LGR2 receptor signaling inhibition. HEK293 LGR2, CRE-luciferase, bursicon-stimulated, 4 h. inhibition, % at 9.99 µM. 0.35% of 380,000 active;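 active = drop in luminescence signal, shown as inhibition above about 50% in the replicate tests, limit read from the data, passing the limit was not always enough; inconclusive = probably only some replicates passing the limit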;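 also: agonist challenge used bursicon conditioned medium at about half maximal strength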
rRNA inh HTS: selective bacterial rRNA inhibition in E. coli | E. coli WT GFP vs humanized-ribosome RFP mutants, fluorescence, 24 h; hits give low values; DMSO median 0, no signal -100 | GFP signal change (wild-type ribosome), % (no concentration beside the values) | 1.6% of 350,000 active;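 active = significant combined selectivity score with lowered wild-type GFP, culture density cut under 30%, mutant RFP and density less affected; inactive = any of these conditions unmet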
PAX8 reporter: inhibitors of PAX8 transcriptional activity in RMG-I cells | RMG-I TPO-luciferase reporter, SteadyGlo, 24 h | inhibition, % at 12.6 µM | 1.2% of 360,000 active | AID 652154;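 active = mean replicate inhibition at least 60% with every replicate also reaching 60%; inconclusive = only one of the two criteria is met; inactive = mean below 60% and not all replicates reaching 60%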;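 also: luciferase light reporting Pax8 driven TPO promoter activity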
PGC1a acetyl inh: modulators of PGC1a acetylation. inhibition, % at 15.6 µM. 0.17% of 350,000 active. U2OS PGC1a acetylation, AlphaScreen anti-acetyl-lysine; with virally co-expressed GCN5 acetyltransferase;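 active = every replicate shows inhibition of at least 40%; inconclusive = mean inhibition at least 40% but some replicate below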
A number is an active result; – = inactive; ? = inconclusive; · = not tested or not shown.

SMILES | SIRT5 block | EWS-Fli block | LGR2 antag | rRNA inh HTS | PAX8 reporter | PGC1a acetyl inh
CC1(C)CC(=O)C2=C(C1)N1C(=C(C#N)C2c2ccccc2Cl)N=C(N)c2ccccc21 (centres undefined) | – | – | – | – | – | –
Cc1noc(C)c1S(=O)(=O)N(C)C[C@@H]1OCCCC[C@@H](C)Oc2ccc(NS(=O)(=O)c3ccc(Cl)cc3)cc2C(=O)N([C@H](C)CO)C[C@@H]1C | · | – | – | – | – | –
COc1ccc(C)cc1Nc1n[n+](-c2ccccc2)c(-c2cc(OC)c(OC)cc2Br)s1 | – | – | – | – | – | –
COc1cc(/C=N/NC(N)=S)ccc1OCc1ccc(C)cc1 | – | – | – | – | 75 | ·
C[C@H](CO)N1C[C@H](C)[C@@H](CN(C)Cc2ccc(Cl)c(Cl)c2)OCCCC[C@H](C)Oc2ccc(NS(=O)(=O)c3cccs3)cc2C1=O | 19 | – | – | – | 71 | –
COC(=O)/C=C/c1cccc([C@H]2[C@@H]3C=CC[C@@H](C)[C@@H]3C(=O)N2Cc2ccccc2)c1 | – | – | – | -19 | – | –
COc1ccccc1CNC(=O)CSCc1cnn(-c2ccccc2)c1-n1cccc1 | · | · | · | · | – | –
Cc1ccc(S(=O)(=O)N2[C@@H](c3ccc(C(C)(C)C)cc3)C(C(=O)O)=CC[C@H]2c2ccc(C(C)C)cc2)cc1 | 28 | – | – | – | – | –
COc1cc(NC(=O)c2cccc3c(-c4cnn(C)c4)coc23)cc(OC)c1OC | · | – | 73 | – | – | –
COc1ccccc1Cc1c(-c2ccc(F)cc2)nc2c(C)cc(Br)cn12 | – | – | – | -32.5 | – | –
COc1cccc(S(=O)(=O)Nc2ccc3c(c2)[C@H]2C[C@H](CC(=O)NCc4ccc(Cl)cc4)O[C@@H](CO)[C@H]2O3)c1 | – | – | – | – | – | –
C/C=C/c1cnc2c(c1)C(=O)N([C@@H](C)CO)C[C@@H](C)[C@@H](CN(C)C(=O)C1CCCCC1)O2 | – | – | – | – | · | –
O=C(Nc1ccc(N2CCOCC2)cc1)c1cc2c(s1)CCCC2 | – | – | – | – | – | –
COc1cccc(C(=O)NC(=S)N2CCN(c3ccc(C(F)(F)F)cc3[N+](=O)[O-])CC2)c1 | – | 63.8 | – | – | – | –
C[C@@H]1CN([C@@H](C)CO)C(=O)c2cc(NC(=O)c3ccccc3)ccc2O[C@@H](C)CCCCO[C@H]1CN(C)Cc1ccc(C(F)(F)F)cc1 | – | – | – | – | 88.4 | –
Cc1ccc(C(=O)c2cc([N+](=O)[O-])ccc2N2CC(C)OC(C)C2)cc1 (centres undefined) | – | ? | – | – | – | –
COc1cccc(/C=C/C(=O)Nc2ccc3nc4n(c(=O)c3c2)CCCC4)c1OC | – | – | – | -22.7 | – | ·
CCC(=O)N1CC2(C1)CN(C(=O)Cc1ccccc1)[C@@H](CO)c1c2c2ccc(OC)cc2n1C | · | – | – | – | · | –
COC(=O)C(Cc1ccc(O)cc1)NC(=O)C12CC3CC(CC(C3)C1)C2 (centres undefined) | · | – | – | – | – | ·
COc1ccc2c3c(n(C)c2c1)[C@H](CO)N(Cc1ccc(F)cc1)CC31CN(C)C1 | · | – | – | – | · | –
CS/C(=N\S(=O)(=O)c1cccs1)Nc1ccc(F)c(Cl)c1 | – | – | – | – | – | –
CCCN(C(=O)c1cccc(S(=O)(=O)N2CCCc3ccccc32)c1)C1CCS(=O)(=O)C1 (centres undefined) | – | – | – | – | – | –
O=S(=O)(Nc1cccc(Br)c1)c1cccc2nsnc12 | – | – | – | -33.5 | – | ·
Cc1ccccc1Nc1nc(N)nc(COC(=O)c2cccc(S(=O)(=O)NCc3ccccc3)c2)n1 | – | – | · | · | – | ·
O=C1C(Nc2ccccc2)=C/C(=N/S(=O)(=O)c2cccs2)c2ccccc21 | · | · | · | · | · | 59
SMILES | SIRT5 block | EWS-Fli block | LGR2 antag | rRNA inh HTS | PAX8 reporter | PGC1a acetyl inh
O=C(CCCN1C(=O)/C(=C/c2cccc(Br)c2)SC1=S)Nc1ccccn1 | · | · | · | · | 110.2 | –
Cc1onc(-c2c(F)cccc2Cl)c1C(=O)NNC(=O)C1CCN(Cc2ccccc2)CC1 | – | – | – | – | – | ·
COc1cccc(-c2cnc3c(NC=O)cc(-c4ccc(S(C)(=O)=O)cc4)cn23)c1 | – | – | – | – | – | –
CCOC(=O)N1CCN(CC(=O)Nc2c(C(=O)OC)[nH]c3ccc(Cl)cc23)CC1 | · | · | · | · | · | –
CCOC(=O)N1CCN(c2c(NCc3ccc(Cl)cc3)c(=O)c2=O)CC1 | – | 52 | – | – | – | –
CCCCCCCCNC(=O)c1cnccn1 | – | – | – | – | 98 | –
COc1cccc(-c2cc(N3CCN(C(=O)c4ccoc4)CC3)n3nc(-c4cccc(Cl)c4)cc3n2)c1 | – | – | · | · | – | ·
CN1CCN(C(=O)C[C@@H]2CC[C@H]3[C@H](COc4ccc(NC(=O)c5cscn5)cc4C(=O)N3C)O2)CC1 | – | – | – | – | – | –
O=C(N/N=C/c1c[nH]c2ccccc12)c1cc(Br)ccc1O | – | – | – | – | – | –
Nc1[nH]c(C(=O)c2ccccc2)c(-c2ccc([N+](=O)[O-])cc2)c1C(=O)NCCc1c[nH]c2ccccc12 | – | – | – | – | – | ·
C[C@@H]1CCCCO[C@H](CN(C)Cc2ccc(C(F)(F)F)cc2)[C@H](C)CN([C@H](C)CO)C(=O)c2cc(NC(=O)C3CCCCC3)ccc2O1 | · | – | – | – | – | –
O=C(Nc1ccccc1)c1cccc(Cn2cc(C(F)(F)F)ccc2=O)c1 | 24.4 | – | – | – | – | ·
C[C@H](CO)N1C[C@H](C)[C@H](CN(C)S(=O)(=O)c2cn(C)cn2)Oc2ccc(NS(=O)(=O)c3cccs3)cc2C1=O | 15 | – | – | – | – | –
C[C@H]1CN([C@@H](C)CO)S(=O)(=O)c2ccc(/C=C/c3ccccc3)cc2O[C@@H]1CN(C)C(=O)Nc1ccc(F)cc1 | 28 | – | – | – | · | –
CS(=O)(=O)Nc1ccc2c(c1)[C@H]1C[C@H](CC(=O)NCc3ccccc3)O[C@H](CO)[C@H]1O2 | 16.1 | – | – | – | – | ·
COc1ccc(-c2csc(-c3ccc(O)cc3)n2)cc1 | – | – | – | -27.8 | – | ·
CCOC(=O)N1CCN(CC(=O)Nc2c(C(=O)OC)[nH]c3cccc(Cl)c23)CC1 | – | – | – | -15 | · | ·
C[C@H]1CCCCO[C@H](CN(C)Cc2ccc3c(c2)OCO3)[C@@H](C)CN([C@@H](C)CO)C(=O)c2cc(NC(=O)Nc3ccc(C(F)(F)F)cc3)ccc2O1 | – | 75 | – | – | 67 | 79
CC(=O)c1cccc(NC(=S)NCCCCc2ccccc2)c1 | – | – | – | -34 | – | –
Cc1onc(-c2c(Cl)cccc2Cl)c1C(=O)NN1CCCCCC1 | – | – | – | -13 | – | –
CC12N=C3SCc4ccccc4CN3[C@H](c3ccccc3O1)[C@H]2CO[Si](C)(C)C(C)(C)C | – | – | · | · | – | –
